The text below walks through data of PubChem BioAssay (NCI).

Compounds without any hit were thinned out: in the full panel of roughly 83,000, 20% have a hit.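 Percent growth is the endpoint: 0 to 100 indicates growth inhibition (40 means 60% inhibition), 0 means no net growth, and negative values indicate cell death.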 Unmarked numbers belong to inactive results. Active and inactive are the calls of the source. Rule for the calls: active = growth percent below 10; inactive = the rest.

Some test systems named below: SK-MEL-2 melanoma; EKVX NSCLC; SN12C renal; UO-31 renal; TK-10 renal; ACHN renal; CAKI-1 renal; A498 renal; CCRF-CEM leukemia; MOLT-4 leukemia.
What all share (assay): NCI-60 one-dose screen, 48 h (100 = growth as untreated, 0 = no growth, -100 = all killed)
Conditions in all cases: 10 µM unless noted

Turning to `Cc1ccc(C(=O)CC(=O)C(F)(F)C(F)(F)C(F)(F)F)s1`, the growth in the assay with SK-MEL-2 melanoma is 113%; in the assay with EKVX NSCLC, 94.6%; with SN12C renal, 96.4%; in the assay on UO-31 renal, 74.9%; with TK-10 renal, 118%; in the assay on ACHN renal it was 110%. Besides, the growth in the assay on CAKI-1 renal is 99.2%; in the assay on A498 renal it was 112%; with CCRF-CEM leukemia it was 103%; in the assay on MOLT-4 leukemia it was 109%.

Turning to `CCCCCCCC/C=C\CCCCCCCC(=O)OCCCCCC`, the growth in the assay on SK-MEL-2 melanoma was 123%; with EKVX NSCLC, 84.9%; in the assay on SN12C renal it was 111%; in the assay with UO-31 renal, 91.8%; with TK-10 renal, 112%; in the assay on ACHN renal, 107%. For the same compound, the growth in the assay on CAKI-1 renal is 96%; with A498 renal it was 70.5%; with CCRF-CEM leukemia, 98.8%; in the assay with MOLT-4 leukemia, 104%.

Consider `CC(C)(C)OC[C@@H]1N=C(c2ccc(Br)cc2)Nc2nc3ccccn3c2C1=O`, for which the growth is 49.2% with SK-MEL-2 melanoma; 81.6% in the assay on EKVX NSCLC; 84.1% in the assay with SN12C renal; 52.1% with UO-31 renal; 95.1% in the assay on TK-10 renal; 75.3% with ACHN renal. In addition, the growth in the assay with CAKI-1 renal was 64.2%; in the assay with A498 renal, 66.9%; with CCRF-CEM leukemia it was 67.8%; with MOLT-4 leukemia, 53.7%.

As for `O=C(CC(=O)c1cccc(Cl)c1)c1cccc(Cl)c1`, the growth in the assay on SK-MEL-2 melanoma was 60.4%; in the assay on EKVX NSCLC, 20.5%; in the assay on SN12C renal, 23.2%; in the assay with UO-31 renal it was 42.7%; in the assay with TK-10 renal, 46.6%; in the assay with ACHN renal, 31.2%. Moreover, the growth in the assay on CAKI-1 renal was 23.4%; in the assay on A498 renal, 79.2%; with CCRF-CEM leukemia, 11.4%; in the assay on MOLT-4 leukemia it was 21.7%.

As for `O=C(/C=C/c1cn(-c2ccccc2)nc1-c1ccccc1)OCc1cn(-c2cccc([N+](=O)[O-])c2)nn1`, the growth with SK-MEL-2 melanoma is 87.8%; in the assay with EKVX NSCLC, 85.9%; in the assay on SN12C renal, 92.7%; in the assay on UO-31 renal, 68.7%; in the assay on TK-10 renal, 98.6%; in the assay on ACHN renal, 90.1%. Further, the growth is 82.5% with CAKI-1 renal, 66.7% in the assay with A498 renal, 81.1% with CCRF-CEM leukemia and 85.8% in the assay on MOLT-4 leukemia.

`COC(=O)c1ccc2c(c1)nc(-c1cc3ccccc3[nH]c1=O)n2-c1cc(C(C)(C)C)[nH]n1`: the growth was 55.9% with SK-MEL-2 melanoma; 85.6% in the assay on EKVX NSCLC; 57.3% in the assay with SN12C renal; 29.1% with UO-31 renal; 113% with TK-10 renal; 78.5% in the assay on ACHN renal. Further, the growth with CAKI-1 renal is 67.9%; in the assay with A498 renal, 59.6%; in the assay with CCRF-CEM leukemia, 30.3%; in the assay on MOLT-4 leukemia, 18.1%.

Take `CCN(CC)c1ccc(/C=N/NC(=O)C[N+](C)(C)C)cc1`: the growth was 137% with SK-MEL-2 melanoma; 94.2% in the assay on EKVX NSCLC; 105% with SN12C renal; 108% in the assay on UO-31 renal; 95.2% in the assay on TK-10 renal; 105% in the assay on ACHN renal. Besides, the growth is 101% in the assay with CAKI-1 renal, 92.3% in the assay with A498 renal, 90.9% in the assay on CCRF-CEM leukemia and 22.1% in the assay on MOLT-4 leukemia.

Regarding `CC(=O)Oc1ccccc1C(=O)Nc1ncc([N+](=O)[O-])s1`, the growth in the assay on SK-MEL-2 melanoma is -30.1% (active); in the assay with EKVX NSCLC, 34.7%; in the assay with SN12C renal, 15.4%; with UO-31 renal it was 16.2%; with TK-10 renal, 19.4%; in the assay on ACHN renal it was 55.8%. The growth is 10.7% in the assay on CAKI-1 renal, -40.2% (active) in the assay with A498 renal, 13.9% in the assay with CCRF-CEM leukemia and -9.45% (active) in the assay on MOLT-4 leukemia.

For `C=CC(=O)N1CN(C(=O)C=C)CN(C(=O)C=C)C1`, the growth is 110% in the assay with SK-MEL-2 melanoma; 108% in the assay with EKVX NSCLC; 95.2% with SN12C renal; 55.2% in the assay on UO-31 renal; -11.4% (active) in the assay with TK-10 renal; 22.4% with ACHN renal. Further, the growth in the assay on CAKI-1 renal is 3.54% (active); with A498 renal, 106%; with CCRF-CEM leukemia it was 10.1%; in the assay with MOLT-4 leukemia it was 23.4%.

`NS(=O)(=O)c1ccc(CCn2c(SCC(=O)N/N=C/c3ccccc3O)nc3ccccc3c2=O)cc1`: the growth is 14.2% with SK-MEL-2 melanoma; 75.8% in the assay on EKVX NSCLC; 51.3% with SN12C renal; 70.4% in the assay with UO-31 renal; 70% in the assay with TK-10 renal; 87.4% in the assay with ACHN renal. In addition, the growth in the assay on CAKI-1 renal is 60.1%; in the assay with A498 renal, 21.7%; with CCRF-CEM leukemia, 18.7%; in the assay on MOLT-4 leukemia, 21.4%.

Take `COc1ccc(Cl)cc1Nc1nc(C(F)(F)F)ccc1C(=O)NN`: the growth in the assay with SK-MEL-2 melanoma is 11.7%; in the assay with EKVX NSCLC, 27.9%; in the assay with SN12C renal it was 35.7%; in the assay with UO-31 renal, 33.6%; in the assay with TK-10 renal it was 26.1%; in the assay with ACHN renal, 6.99% (active). The growth in the assay on CAKI-1 renal is 20.5%; in the assay with A498 renal, 75.3%; with CCRF-CEM leukemia, -76.5% (active); with MOLT-4 leukemia, 24.5%.

For `O=C(Nc1cccc(N=Cc2c(O)ccc3ccccc23)c1)c1ccccc1`, the growth was 87.9% in the assay with SK-MEL-2 melanoma; 93.8% in the assay with EKVX NSCLC; 99% in the assay with SN12C renal; 65.9% in the assay with UO-31 renal; 92.4% with TK-10 renal; 96.3% with ACHN renal. In addition, the growth in the assay with CAKI-1 renal was 84.7%; in the assay on A498 renal, 103%; in the assay with CCRF-CEM leukemia, 90.8%; with MOLT-4 leukemia it was 147%.

As for `O=[N+]([O-])c1ccc(N/N=C/c2ccccc2O)nc1`, the growth with SK-MEL-2 melanoma was 35%; with EKVX NSCLC it was 29.7%; in the assay on SN12C renal, 37.7%; with UO-31 renal, 25.5%; in the assay with TK-10 renal, 26.2%; in the assay on ACHN renal, 27.3%. For the same compound, the growth was 4.68% (active) with CAKI-1 renal, 97.8% with A498 renal, 17.1% with CCRF-CEM leukemia and 14.3% with MOLT-4 leukemia.
